Hits are enriched below; roughly 2.8% of the tested compounds scored in any of these assays.
RGS4 inh – Inhibitors of Regulator of G Protein Signaling (RGS) 4: qHTS. Regulator of G-protein signaling 4 (Homo sapiens), P49798. Transcreener GDP fluorescence polarization, RGS4-accelerated GTP hydrolysis. Potency, µM (doses to about 114 µM), for the others: at the highest dose activity change, negative = inhibition, hits mostly inhibitors. hit rate 0.039% among 390,000; active = well fitted inhibition curve with a large enough effect; inconclusive = small, poorly fitted or top-dose-only effect; inactive = no such curve, though single readings can be large or run the other way; also: potency is read from the fitted curve at half-maximal effect; % is scaled to controls: 0 for no effect and ±100 for the full control effect; nearly all actives have a fitted effect of over 75% in size
Target sequence (P49798 whole entry, looked up): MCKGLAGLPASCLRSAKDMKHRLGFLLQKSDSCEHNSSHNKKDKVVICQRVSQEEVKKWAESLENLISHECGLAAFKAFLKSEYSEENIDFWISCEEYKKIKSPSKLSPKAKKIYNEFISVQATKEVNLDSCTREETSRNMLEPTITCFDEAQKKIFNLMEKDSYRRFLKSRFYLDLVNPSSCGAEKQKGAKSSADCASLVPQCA
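MLSMR compounds (23 nl, pin-transferred) preincubated 10 min at room temperature with a 500nM (2x) first reagent, then RGS4 at 900nM (2x) plus Transcreener GDP mix added; fluorescence polarization (620/688 nm) read before and after 90 min at 30 °C.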
D3 ag – qHTS of D3 Dopamine Receptor Agonist: qHTS. D(3) dopamine receptor (Homo sapiens), P35462. max activation, %. hit rate 0.58% among 410,000. D3R DiscoveRx beta-arrestin cells, luminescence, 90 min; in the data active = max activation above about 30%; also: 0% is about no effect
Target sequence (P35462 whole entry, looked up): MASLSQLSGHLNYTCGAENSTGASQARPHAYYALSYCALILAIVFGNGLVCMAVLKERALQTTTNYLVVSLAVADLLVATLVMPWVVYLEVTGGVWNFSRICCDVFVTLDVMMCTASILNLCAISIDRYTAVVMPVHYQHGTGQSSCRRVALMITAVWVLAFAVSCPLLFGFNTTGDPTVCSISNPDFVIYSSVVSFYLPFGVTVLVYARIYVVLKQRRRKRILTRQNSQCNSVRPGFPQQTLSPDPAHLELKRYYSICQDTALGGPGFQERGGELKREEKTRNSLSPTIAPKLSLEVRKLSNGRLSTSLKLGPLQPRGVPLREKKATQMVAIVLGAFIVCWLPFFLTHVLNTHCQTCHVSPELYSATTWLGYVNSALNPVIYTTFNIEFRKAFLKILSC
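Cells at 1500/well, incubated overnight, then treated with pinned compounds (dopamine as control) for 90 min at 37 degrees C. DiscoveRx reagent added for 30 - 60 minutes at room temperature; luminescence read.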
pAkt inh – HTS Assay for Inhibitors of Akt Phophorylation: Primary Screen; Neuro2A IGF-stimulated pAkt S473 HTRF, 20 min; active compounds read low; AID 651550, 2012; activity change, % for hits at 50 µM; hit rate 0.32% among 360,000; in the data active = activity change below about -80%; inconclusive = mostly about -51% to -80%; also: % is scaled to controls: 0 for no effect and ±100 for the full control effect
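Neuro2A cells (4,500/well, DMEM with 0.5% FBS) were treated with compound at a single 50 µM final concentration, stimulated with 6 nM IGF for 20 min at 37 °C, and lysed. Phospho-Akt Ser473 was read by HTRF as 665/615 ratio ×10^4.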
DRD3 antagonist – qHTS of D3 Dopamine Receptor Antagonist: qHTS. D3R cells, DiscoveRx beta-arrestin luminescence, antagonist mode; active compounds read low. hit rate 2.5% among 360,000. max response, negative = inhibition, %. D(3) dopamine receptor (Homo sapiens), P35462; in the data active = max response below about -50%; inconclusive = no clear call, values can overlap the other calls; also: % is scaled to controls: 0 for no effect and ±100 for the full control effect
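Cells plated overnight at 1500 cells/well, then exposed to library compounds with dopamine controls for 90 minutes at 37 degrees C. DiscoveRx reagent added for 30–60 minutes at room temperature; luminescence read, quantitative HTS format.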
LDHA block – qHTS assay for inhibitors of human lactate dehydrogenase | L-lactate dehydrogenase A chain (Homo sapiens), P00338 | purified LDHA, NADH/diaphorase-resazurin fluorescence; active compounds read low | activity change, % (values are at about 110 or 230 µM) | hit rate 0.15% among 480,000 | AID 1347041, 2019; in the data active = activity change below about -30%; inconclusive = mostly about -25% to -30%;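 also: plate controls were DMSO wells for no effect and wells without enzyme for full effect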
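Human LDH5 at 2 nM final in Tris HCl pH 7.4 with 0.06 mM NADH and 0.2 mM pyruvate, reacted 5 minutes at room temperature. Remaining NADH coupled via diaphorase/resazurin; resorufin fluorescence read at 0 and 20 minutes, normalized to enzyme-free and DMSO wells.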
PI4K2A block – qHTS for small molecular inhibitors of PI4K2A. purified PI4K2A, ADP-Glo luminescence, 1 h; active compounds read low. activity change, negative = inhibition, % at 76.9 µM. hit rate 0.13% among 420,000; in the data active = activity change below about -50%; inconclusive = mostly about -30% to -49%;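 also: -100% = wells without enzyme as full effect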
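Compounds are screened against recombinant PI4K2A using PI as substrate and ATP, the latter dispensed at 300 microM. Reactions run one hour at ambient temperature before ADP-Glo detection; full inhibition defined by wells lacking enzyme.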
The depositor's hits bear a star; i = inactive; ? = inconclusive; nt = not tested or not shown; ! = repeats disagree; [ ] = remark or other dose.

SMILES | RGS4 inh | D3 ag | pAkt inh | DRD3 antagonist | LDHA block | PI4K2A block
CC(C)(C)C(=O)c1c(N)[nH]c(C(=O)c2ccccc2)c1-c1ccccc1Br | nt | -5 | i | -13 | 3 | 0
COC(=O)[C@@]1(Cc2ccccc2)[C@@H]2C(=CC(=O)[C@H]2CC(=O)C(=O)N(C)C)CN1C(=O)c1ccccc1 | -48% | -20 | i | -51* | 1 | -8
CCn1c(COc2ccc(C)cc2)nnc1SCC(=O)Nc1ccc2c(c1)OCCO2 | -14% | 4 | -108%* | 4 | -2 | -1
CCOCCCNC(=O)C(c1ccc(Cl)cc1)N1CCC2(CC1)OCCO2 (configuration not stated) | 34% | -11 | i | -55* | -6 | 0
CCn1c2ccccc2c2cc(NC(=O)COC(=O)c3cc(OC)c(OC)cc3OC)ccc21 | -11% | 54* | i | 22 | -4 | 0
CN(Cc1ccco1)C(=O)c1nn(Cc2ccccc2)c(=O)c2ccccc12 | nt | nt | nt | nt | 3 | nt
Cc1nc(-c2ccc(C(=O)N3CCCC3)cc2)cs1 | 2% | -10 | i | -21 | -12 | -56*
COC(C[C@H](O)C[C@@H](O)COCc1ccccc1)OC | 0% | -3 | i | -107* | 1 | 0
COc1ccccc1N=c1oc2c(OC)cccc2cc1C(=O)NCc1ccco1 | 7% | 6 | i | 47 | -4 | -1
O=C(CSc1ccccc1)Nc1ccncc1 | -28% | 2 | -139%* | 34 | 2 | -5
CCOC(=O)c1cnc2nc(-c3ccncc3)nn2c1C | nt | nt | nt | nt | -6 | nt
COc1ccc(C(CNC(=O)c2ccc(C)c(S(=O)(=O)Nc3ccccc3OC)c2)N2CCCC2)cc1 (configuration not stated) | -15% | -23 | i | -93* | 1 | 2
O=c1c2ccccc2[nH]c(=S)n1CCCN1CCN(c2ccccc2F)CC1 | 33% | 9 | i | -99* | -6 | -10
COc1cccc(/C=N/Nc2ncnc(Cl)c2N)c1O | -18% | 12 | i | 10 | -2 | -5
COc1ccc(/C=C2\Oc3cc(OS(=O)(=O)c4ccc(C)cc4)ccc3C2=O)c(OC)c1 | nt | nt | nt | nt | -2 | nt
Brc1cccc(OCCCCN2CCCCC2)c1 | 3% | -29 | i | -92* | -14 | 2
CC(=O)Nc1ccc(-c2csc(NC(C)(C)C)n2)cc1 | nt | nt | nt | nt | 7 | nt
CCC(=O)Nc1ccc(-c2nc3cc(OC)ccc3o2)cc1 | nt | nt | nt | nt | 6 | nt
Cc1ccc(C(=O)NCCN2CCOCC2)cc1 | 23% | -32 | i | ? | -7 | 0
COc1ccc(CCNC(=O)c2cc(C)nc3c2c(C)nn3-c2ccc(C)cc2)cc1OC | -17% | 8 | nt | nt | -3 | 0
Cc1ccc(C(=O)CC2(O)C(=O)N(CN3CCN(C)CC3)c3ccccc32)s1 (configuration not stated) | nt | nt | nt | nt | 6 | nt
O=C(CCCN1CCN2CCCC2C1)c1ccc(F)cc1 (configuration not stated) | nt | -19 | nt | nt | nt | nt
CN(C(=O)CCn1nc(-c2ccc(Cl)cc2)c2ccccc2c1=O)c1ccccc1 | nt | nt | nt | nt | -1 | nt
COc1ccc(F)cc1-c1cc(C(=O)NCc2cccc(C(F)(F)F)c2)[nH]n1 | nt | -5 | i | -24 | -7 | 6
Cc1[nH]n(-c2ccccc2)c(=O)c1/C=N/NC(=O)c1ccc(O)cc1O | -15% | 5 | i | 13 | 0 | -5
SMILES | RGS4 inh | D3 ag | pAkt inh | DRD3 antagonist | LDHA block | PI4K2A block
O=C(Nc1cccc(N=Cc2cc(Br)cc(Br)c2O)c1)c1ccco1 | -25% | 11 | i | -61* | 23 | -19
Cn1c(=O)ccn(CC(=O)Nc2nc(C(C)(C)C)cs2)c1=O | nt | nt | nt | nt | 4 | nt
Cc1ccccc1-c1nnc(CN2CCN(c3ccccn3)CC2)o1 | 20% | 50* | nt | nt | -5 | -1
N#Cc1ccccc1CSc1nc(C(F)(F)F)nc2ccccc12 | nt | nt | nt | nt | -3 | nt
c1cncc(-c2nnc3n2N=C(c2cccs2)CS3)c1 | 3% | -2 | -114%* | 28 | -12 | -6
CCSc1nnc(NC(=O)c2ccco2)s1 | 28% | -1 | -112%* | ? | -11 | 7
O=C(O)Cc1ccc2sc(-c3ccccc3)nc2c1 | -13% | -5 | i | 15 | -10 | -67*
O=Cc1ccc(N2CCCCCC2)cc1 | ? | 5 | -128%* | 20 | -2 | -5
CCC(C)/C(C)=N/Nc1nc2ccccc2[nH]1 (configuration not stated) | nt | nt | nt | nt | -1 | nt
O=C(O)c1ccc2n[nH]nc2c1 | nt | nt | nt | nt | 13 | nt
CCN(CC)c1ccc(C(=C2C=CC(=[N+](CC)CC)C=C2)c2ccc(S(=O)(=O)O)cc2S(=O)(=O)[O-])cc1 | ? | -15 | i | -8 | 5 | -56*
Cc1ccc(C(=O)CSc2nc(C)cc(=O)[nH]2)cc1 | ? | 5 | i | 4 | 2 | -3
Cc1cc(C(=O)N2CCN(S(=O)(=O)c3ccccc3)CC2)c(C)n1C(C)C | nt | nt | nt | nt | 0 | nt
CCN(CC)c1ccc2nnc(CCC(=O)N3CCC4(CC3)OCCO4)n2n1 | nt | nt | nt | nt | -3 | nt
COc1cc([N+](=O)[O-])cc(/C=N/NC(=O)Cn2cncn2)c1O | 4% | -26 | i | -76* | 4 | -2
Oc1cccc(-c2nc3ccccc3s2)c1 | -23% | -2 | i | 0 | 5 | ?
COc1ccc(OC)c(-c2cc(C(=O)Nc3c(C)nn(Cc4ccccc4C)c3C)no2)c1 | 2% | 33* | i | 21 | -5 | 3
O=C(O)CNS(=O)(=O)c1cccc(C(=O)/C=C/c2ccc(Cl)cc2)c1 | nt | nt | nt | nt | 6 | nt
CC1(c2nnc(Cc3ccccc3)o2)CC(c2cccc([N+](=O)[O-])c2)=NO1 (configuration not stated) | 7% | 32* | i | 13 | 0 | 2
